In PubChem BioAssay (Tox21) one finds Potency and outcome data, which are given here for 25 compounds.

Assay [1] can be described thus: qHTS assay to identify small molecule antagonists of the estrogen receptor beta (ER-beta) signaling pathway - cell viability counter screen (AID 1259382; active = well fitted curve in the direction sought with a large enough effect in the repeat runs; an effect the other way counts as inactive or inconclusive;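 note: HEK293T cells carrying ER-beta-UAS-bla reporter stimulated with estradiol; series mostly up to about 92 µM; nearly all actives have a fitted effect of over 55% in size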). In short, it runs like this:
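CellTiter-Glo ATP luminescence measured after the LiveBLAzer read in the same wells; ER-beta-UAS-bla HEK293T cells, 16 hr compound treatment with 1nM 17-beta-estradiol agonist at 37C, 5% CO2.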
(In qHTS, concentration-response curves come from the screen itself.)

In assay [2] the target is Estrogen receptor (Homo sapiens) (UniProt P03372). The experiment in a line: qHTS assay to identify small molecule agonists of the estrogen receptor alpha (ER-alpha) signaling pathway in the presence of an antagonist (AID 1259383). Note: top concentration of the series differs between compounds; nearly all actives have a fitted effect of over 15% in size. A digest of the protocol: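 Luminescent ERE-luciferase reporter, VM7Luc4E2 cells (endogenous ER-alpha); 10.0nM ICI-182,780 final; 15-point compound titration; 22hr at 37C; ONE-Glo, 30min RT.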

A short description of assay [3]: qHTS assay to identify small molecule agonists or antagonists of the thyroid stimulating hormone receptor (TSHR) signaling pathway - wild type cell line counter screen (AID 1259384). In short, it runs like this:
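Wild-type HEK293 cells were plated 18 h at 37 C/5% CO2, pin-dosed with compound plus Ro20-1724 medium, held 30 min at room temperature, then given cAMP-d2 and anti-cAMP-cryptate; fluorescence was read after 1 h. Fifteen concentrations, triplicate.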

The target of assay [4] is Thyrotropin receptor (Homo sapiens) (UniProt P16473). The assay can be described thus: qHTS assay to identify small molecule antagonists of the thyroid stimulating hormone receptor (TSHR) signaling pathway (AID 1259385). Note: nearly all actives have a fitted effect of over 20% in size. In short, it runs like this: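 TSHR-HEK293 cells were plated and held 18 h at 37C/5% CO2, then given compound plus Ro20-1724 and stimulated with TSH at 1.5 ng/mL final. After 30 min at room temperature, cAMP was detected with cAMP-d2/anti-cAMP-cryptate (1 h) by fluorescence.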

Assay [5] is described as follows: qHTS assay to identify small molecule agonists of the estrogen receptor alpha (ER-alpha) signaling pathway in the presence of an antagonist - cell viability counter screen (AID 1259386; active = well fitted curve in the direction sought with a large enough effect in the repeat runs; an effect the other way counts as inactive or inconclusive;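 note: cells exposed to compounds for 22 h at 37 °C before the viability read; nearly all actives have a fitted effect of over 30% in size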; note: potency is the fitted concentration of half-maximal effect). A digest of the protocol: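 Using estrogen-depleted VM7Luc4E2 cells, the 15-concentration compound series was applied together with 10.0nM ICI-182,780 and incubated 22hr at 37C/5% CO2. Cell viability was then scored by CellTiter-Fluor.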

In assay [6] the target is Progesterone receptor (Homo sapiens) (UniProt P06401). The experiment in a line: qHTS assay to identify small molecule agonists of the progesterone receptor (PR) signaling pathway (AID 1346784). Note: nearly all actives have a fitted effect of over 30% in size. Note: potency is the fitted concentration of half-maximal effect. In short, it runs like this: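 Cells (PR-UAS-bla HEK 293T, GripTite) were plated in assay medium containing 2% charcoal-stripped FBS and incubated 6 hr. Test compounds in DMSO were added for 16 hr at 37C. FRET substrate was then loaded for 2 hr at room temperature before fluorescence reading.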

Assay [7] has the same target. The experiment in a line: qHTS assay to identify small molecule antagonists of the progesterone receptor (PR) signaling pathway (AID 1346795; active = well fitted inhibition curve with a large enough effect in the signal ratio in the repeat runs, not every such curve was filed as active; the % refers to the signal ratio; note: potency is the fitted concentration of half-maximal effect). In short, it runs like this: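 Antagonist mode: compounds tested against 1 nM (final) promegestone stimulation in HEK293T cells expressing PR-UAS-bla reporter, 16 hr at 37C, 5% CO2; beta-lactamase activity detected via B/G FRET substrate after 2 hr at room temperature.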

The nature of assay [8]: qHTS assay to identify small molecule antagonists of the progesterone receptor (PR) signaling pathway - cell viability counter screen (AID 1346798; active = well fitted curve in the direction sought with a large enough effect in the repeat runs; an effect the other way counts as inactive or inconclusive; note: series mostly up to about 92 µM; nearly all actives have a fitted effect of over 50% in size). A digest of the protocol:
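Counter screen for cytotoxicity: viability of PR-UAS-bla HEK293T cells was measured with CellTiter-Glo luminescence following 16 hr compound exposure in the presence of R5020.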

Assay [9] in a line: qHTS assay to identify small molecule agonists of the progesterone receptor (PR) signaling pathway - cell viability counter screen (AID 1346799). Note: nearly all actives have a fitted effect of over 45% in size. In short, it runs like this: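 Cells (PR-UAS-bla HEK293T) are plated at 3,000/well in 2% charcoal-stripped FBS medium, rested 6 hr, dosed and incubated 16 hr at 37C. CellTiter-Glo is then added and luminescence measured after 30 min at room temperature.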

The target of assay [10] is Androgen receptor (Homo sapiens) (UniProt P10275). The experiment in a line: qHTS assay to identify small molecule agonists of the androgen receptor (AR) signaling pathway in the presence of an antagonist (AID 1259381). Note: nearly all actives have a fitted effect of over 15% in size. A digest of the protocol: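 Plated MDA-kb2 cells (3,000/well) were pre-incubated 5hr, given nilutamide (3.0uM final) or buffer, then dosed with compounds in DMSO at 15 concentrations. Luciferase activity was quantified by luminescence after 16hr at 37C.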

Values joined by “and” are separate entries in the source; they are usually repeats but may differ in a detail not shown here. Identical values can stand only once. Records with an inconclusive call do not appear. The source holds several records for some structures; these can differ, active in one and inactive in another. Active and inactive are the calls of the source. Unless noted, calls come from the whole dose curve.

Sequence of Progesterone receptor (Homo sapiens) (P06401 whole entry, looked up): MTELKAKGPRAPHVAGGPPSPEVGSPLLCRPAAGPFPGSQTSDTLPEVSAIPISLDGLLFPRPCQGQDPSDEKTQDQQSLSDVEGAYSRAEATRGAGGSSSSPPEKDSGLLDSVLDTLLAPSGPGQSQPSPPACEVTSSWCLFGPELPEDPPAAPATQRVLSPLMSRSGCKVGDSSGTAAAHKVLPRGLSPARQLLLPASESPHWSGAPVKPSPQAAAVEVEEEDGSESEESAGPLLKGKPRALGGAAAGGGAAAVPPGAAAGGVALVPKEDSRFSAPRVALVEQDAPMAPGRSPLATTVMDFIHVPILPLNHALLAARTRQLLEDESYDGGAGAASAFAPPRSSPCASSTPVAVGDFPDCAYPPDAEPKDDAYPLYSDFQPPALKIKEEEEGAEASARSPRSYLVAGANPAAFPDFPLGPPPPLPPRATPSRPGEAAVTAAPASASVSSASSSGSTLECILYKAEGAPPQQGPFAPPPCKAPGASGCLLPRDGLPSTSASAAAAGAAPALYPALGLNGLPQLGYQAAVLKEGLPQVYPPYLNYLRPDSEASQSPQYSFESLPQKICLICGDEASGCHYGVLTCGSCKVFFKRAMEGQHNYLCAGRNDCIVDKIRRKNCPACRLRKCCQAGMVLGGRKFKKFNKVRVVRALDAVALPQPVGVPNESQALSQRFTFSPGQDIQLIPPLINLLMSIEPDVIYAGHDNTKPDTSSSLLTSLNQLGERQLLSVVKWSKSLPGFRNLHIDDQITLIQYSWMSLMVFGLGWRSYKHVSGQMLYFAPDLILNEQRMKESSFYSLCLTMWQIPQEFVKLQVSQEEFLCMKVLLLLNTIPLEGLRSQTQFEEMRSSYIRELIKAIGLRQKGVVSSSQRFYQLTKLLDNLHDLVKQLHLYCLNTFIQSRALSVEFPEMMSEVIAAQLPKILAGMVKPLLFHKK
Sequence of Thyrotropin receptor (Homo sapiens) (P16473 whole entry, looked up): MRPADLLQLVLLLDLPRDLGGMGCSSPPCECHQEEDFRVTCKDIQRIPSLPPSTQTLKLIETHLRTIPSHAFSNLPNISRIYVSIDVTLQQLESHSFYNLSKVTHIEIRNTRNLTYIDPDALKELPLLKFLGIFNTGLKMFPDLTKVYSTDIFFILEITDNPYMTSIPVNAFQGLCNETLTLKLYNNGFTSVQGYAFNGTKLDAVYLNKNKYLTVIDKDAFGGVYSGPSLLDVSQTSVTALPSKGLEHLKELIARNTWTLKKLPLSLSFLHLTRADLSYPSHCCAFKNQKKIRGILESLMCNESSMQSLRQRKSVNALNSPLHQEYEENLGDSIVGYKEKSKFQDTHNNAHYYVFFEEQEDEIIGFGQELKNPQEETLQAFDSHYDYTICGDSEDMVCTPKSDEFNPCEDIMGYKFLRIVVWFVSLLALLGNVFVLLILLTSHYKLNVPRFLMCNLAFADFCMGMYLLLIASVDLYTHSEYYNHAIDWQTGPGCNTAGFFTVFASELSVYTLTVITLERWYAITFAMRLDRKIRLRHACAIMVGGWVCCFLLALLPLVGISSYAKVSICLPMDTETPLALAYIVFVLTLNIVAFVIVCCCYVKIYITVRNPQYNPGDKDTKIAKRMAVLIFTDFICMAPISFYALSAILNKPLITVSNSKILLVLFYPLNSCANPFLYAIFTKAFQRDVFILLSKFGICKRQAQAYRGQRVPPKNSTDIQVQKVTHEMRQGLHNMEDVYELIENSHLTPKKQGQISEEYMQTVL
Sequence of Estrogen receptor (Homo sapiens) (P03372 whole entry, looked up): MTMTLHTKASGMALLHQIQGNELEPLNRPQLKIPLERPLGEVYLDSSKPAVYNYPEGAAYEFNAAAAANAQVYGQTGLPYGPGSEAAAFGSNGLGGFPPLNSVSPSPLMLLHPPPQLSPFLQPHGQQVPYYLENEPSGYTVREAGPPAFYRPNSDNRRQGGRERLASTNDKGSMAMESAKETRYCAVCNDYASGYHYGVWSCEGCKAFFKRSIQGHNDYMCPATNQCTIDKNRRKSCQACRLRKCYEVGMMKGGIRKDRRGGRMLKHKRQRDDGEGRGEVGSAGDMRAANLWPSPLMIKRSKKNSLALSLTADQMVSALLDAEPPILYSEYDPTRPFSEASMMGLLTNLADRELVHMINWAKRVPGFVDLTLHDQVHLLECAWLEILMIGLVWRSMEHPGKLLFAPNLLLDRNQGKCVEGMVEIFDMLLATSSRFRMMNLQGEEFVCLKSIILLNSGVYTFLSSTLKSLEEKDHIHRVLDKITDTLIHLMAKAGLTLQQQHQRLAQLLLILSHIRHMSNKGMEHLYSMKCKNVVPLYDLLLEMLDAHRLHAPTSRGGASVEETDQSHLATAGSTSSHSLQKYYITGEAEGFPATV
Sequence of Androgen receptor (Homo sapiens) (P10275 whole entry, looked up): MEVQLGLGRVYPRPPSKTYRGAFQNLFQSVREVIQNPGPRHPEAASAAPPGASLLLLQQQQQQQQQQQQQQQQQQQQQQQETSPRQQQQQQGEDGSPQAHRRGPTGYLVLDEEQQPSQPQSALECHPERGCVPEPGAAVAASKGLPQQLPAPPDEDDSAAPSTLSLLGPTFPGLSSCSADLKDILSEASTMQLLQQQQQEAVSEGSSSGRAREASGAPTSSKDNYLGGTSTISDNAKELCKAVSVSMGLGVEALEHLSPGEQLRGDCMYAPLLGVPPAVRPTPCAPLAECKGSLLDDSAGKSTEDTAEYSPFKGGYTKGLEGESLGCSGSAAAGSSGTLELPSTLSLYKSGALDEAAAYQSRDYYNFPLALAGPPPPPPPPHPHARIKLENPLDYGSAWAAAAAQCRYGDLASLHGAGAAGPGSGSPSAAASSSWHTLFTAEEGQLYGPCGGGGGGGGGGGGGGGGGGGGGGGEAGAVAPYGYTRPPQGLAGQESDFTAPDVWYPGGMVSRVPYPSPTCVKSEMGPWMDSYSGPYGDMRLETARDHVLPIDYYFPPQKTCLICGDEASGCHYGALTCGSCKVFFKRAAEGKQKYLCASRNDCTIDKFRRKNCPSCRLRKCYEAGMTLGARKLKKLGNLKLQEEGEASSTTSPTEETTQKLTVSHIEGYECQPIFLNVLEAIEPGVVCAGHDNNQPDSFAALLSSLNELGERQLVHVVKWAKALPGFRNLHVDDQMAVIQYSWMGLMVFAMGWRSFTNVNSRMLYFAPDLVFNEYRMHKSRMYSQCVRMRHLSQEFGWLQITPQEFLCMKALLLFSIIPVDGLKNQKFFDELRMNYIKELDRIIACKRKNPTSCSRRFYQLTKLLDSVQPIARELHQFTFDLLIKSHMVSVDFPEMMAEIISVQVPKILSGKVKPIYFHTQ

With `O=C(O)c1cc(O)c(O)c(O)c1`, the Potency result in assay [1], in assay [2], in [4], in assay [6], in assay [7] and in assay [8] was “inactive” in each case. In [9], the Potency result is “inactive”. Moreover, the compound was called inactive in assay [3]. The Potency in assay [5] is 55 µM (active).
For `CC1=CCC2CC1C2(C)C` (centres undefined), the Potency result in assay [1], in assay [2], in [4], in assay [5], in [6] and in assay [7] was “inactive” in each case. For the same compound, the Potency result in [8] and in assay [9] was “inactive” throughout. For the same compound, in assay [3], the compound was called inactive.
As to `c1ccc(OCCOc2ccccc2)cc1`, the Potency result in assay [1], in assay [2], in [4], in assay [5], in [6] and in [7] was “inactive” in each case. Further, the Potency entry in assay [8] and in assay [9] was “inactive” in each case. The compound was classed as inactive in assay [3].
`O=C=NCCCCCCN=C=O`: the Potency entry in assay [1], in [2], in [4], in [5], in [6] and in [7] was “inactive” each time. Besides, the Potency entry in assay [8] and in assay [9] was “inactive” throughout. Further, in assay [3], the outcome was inactive.
For the compound `CC(C)c1ccc(S(=O)(=O)O)cc1`, the Potency entry in assay [1], in assay [2], in assay [4], in assay [5], in assay [6] and in assay [7] was “inactive” each time. In addition, the Potency result in assay [8] and in [9] was “inactive” in each case. Moreover, the compound was called inactive in [3].
As for `CC(=O)OCC(=O)[C@@]12N=C(C)O[C@@H]1C[C@H]1[C@@H]3CCC4=CC(=O)C=C[C@]4(C)[C@H]3[C@@H](O)C[C@@]12C`, the Potency entry in [1], in [2], in [4], in assay [5], in [7] and in assay [8] was “inactive” throughout. For the same compound, in [9], the Potency result was “inactive”. In addition, the compound was called inactive in [3]. Also, the Potency in assay [6] was 686 nM (active).
In the case of `C[Si](O[Si](C)(C)C)O[Si](C)(C)C`, the Potency entry in assay [10], in assay [1], in assay [4], in [5], in assay [7] and in [8] was “inactive” in each case. For the same compound, the Potency result in assay [9] was “inactive”. For the same compound, the compound was called inactive in assay [3].
Regarding `O=C(O)c1cc(=O)c2c(OCC(O)COc3cccc4oc(C(=O)O)cc(=O)c34)cccc2o1`, the Potency entry in assay [1], in assay [2], in assay [4], in [5], in assay [6] and in assay [7] was “inactive” throughout. The Potency result in assay [8] and in assay [9] was “inactive” each time. The compound was classed as inactive in assay [3].
Turning to `C=C(C)C(=O)Nc1ccc(Cl)c(Cl)c1`, the Potency result in assay [1], in assay [2], in assay [4], in assay [5], in assay [6] and in [8] was “inactive” in each case. Also, in assay [9], the Potency entry is “inactive”. Moreover, the compound was classed as inactive in assay [3]. Besides, the Potency in [7] is 24.6 µM (active) and 48.4 µM (active).
As to `CC(=O)Nc1cccc(O)c1`, the Potency result in [1], in [2], in [4], in assay [5], in assay [7] and in [8] was “inactive” each time. In assay [9], the Potency result is “inactive”. In addition, the compound was classed as inactive in [3]. In assay [6], the Potency is 24.2 µM (active) and inactive.
Regarding `CCC(O)OC(O)CC` (centres undefined), the Potency entry in [1], in assay [2], in assay [4], in assay [5], in assay [6] and in [7] was “inactive” throughout. For the same compound, the Potency result in assay [8] and in assay [9] was “inactive” each time. Besides, in assay [3], the compound was called inactive.
As for `CC(c1cc2ccccc2s1)N(O)C(N)=O` (centres undefined), the Potency result in assay [10], in [1], in assay [2], in [5], in assay [6] and in assay [8] was “inactive” throughout. In addition, in assay [9], the Potency result was “inactive”.
Turning to `O=C(O)c1ccccc1C(c1ccc(O)cc1)c1ccc(O)cc1`, the Potency entry in assay [10], in assay [1], in assay [2], in assay [4], in assay [5] and in assay [6] was “inactive” throughout. The Potency result in [7], in [8] and in assay [9] was “inactive” each time. In addition, the call in assay [3] was inactive.
On to `CCCCCCCCCCCCOCCO`, for which the Potency result in [10], in [1], in [4], in assay [5] and in assay [9] was “inactive” each time. Also, the compound was called inactive in assay [3].
Take `O=C(O)c1ccc2c(c1)C(=O)OC2=O`: the Potency result in assay [10], in assay [1], in assay [2], in [4], in [5] and in assay [6] was “inactive” in each case. For the same compound, the Potency entry in assay [8] and in [9] was “inactive” in each case. Besides, in assay [3], the call was inactive.
Consider `Nc1cc([N+](=O)[O-])ccc1O`, for which the Potency entry in [10], in assay [1], in [6], in assay [7], in assay [8] and in [9] was “inactive” in each case. Besides, the result in assay [3] was inactive. Further, in assay [5], the Potency is 43.3 µM (active) and 27.2 µM (active).
With `CCCCCCCCCCCCS`, the Potency result in [1], in [2], in assay [4], in [5], in [6] and in [7] was “inactive” throughout. The Potency entry in assay [8] and in [9] was “inactive” each time. In assay [3], the outcome was inactive.
`Cc1cc(C)c(C)cc1C`: the Potency entry in assay [1], in assay [2], in assay [4], in assay [5], in [6] and in assay [7] was “inactive” each time. Further, the Potency entry in [8] and in assay [9] was “inactive” throughout. Also, the result in assay [3] was inactive.
Take `O=S(=O)(O)c1ccc2ccccc2c1`: the Potency result in assay [1], in assay [2], in [4], in [5], in assay [6] and in assay [7] was “inactive” throughout. Further, the Potency entry in assay [8] and in [9] was “inactive” in each case. Also, the outcome in [3] was inactive.
As to `CCCCC(CC)COC(=O)CCCCC(=O)OCC(CC)CCCC` (centres undefined), the Potency result in [1], in [2], in [4], in [5], in assay [6] and in assay [7] was “inactive” in each case. Further, the Potency entry in assay [8] and in assay [9] was “inactive” throughout. The compound was classed as inactive in assay [3].
Take `CC(=O)Nc1ccccc1`: the Potency entry in assay [1], in [2], in assay [4], in assay [5], in assay [6] and in assay [7] was “inactive” each time. In addition, the Potency result in [8] and in [9] was “inactive” throughout. Also, the compound was called inactive in [3].
With `CCc1cccc(C)c1N`, the Potency entry in assay [10], in [1], in assay [2], in assay [4], in [5] and in assay [6] was “inactive” each time. The Potency result in assay [7], in assay [8] and in assay [9] was “inactive” each time. Besides, in [3], the compound was classed as inactive.
As to `CC1=C(C)S(=O)(=O)CCS1(=O)=O`, the Potency result in assay [10], in [1], in assay [2], in assay [5], in assay [6] and in [7] was “inactive” each time. Further, the Potency entry in assay [9] is “inactive”.
On to `CN(C)CCCN`, for which the Potency entry in assay [1], in assay [2], in assay [4], in assay [5], in assay [6] and in assay [7] was “inactive” each time. For the same compound, the Potency result in [8] and in [9] was “inactive” in each case. The compound was classed as inactive in [3].
Regarding `Cc1ccc(N(C)C)cc1`, the Potency result in assay [10], in [1], in [2], in [4], in assay [5] and in assay [6] was “inactive” in each case. The Potency result in assay [7], in assay [8] and in assay [9] was “inactive” throughout. In addition, the compound was classed as inactive in [3].
